Laboratory results: PubChem BioAssay AID1963576 (National Center for Advancing Translational Sciences (NCATS), 2024)
Out of some 46,000 compounds screened, about 60 (0.1%) were called active. Roughly 3% stayed inconclusive and do not appear here. Calls come from the whole dose curve; as a rule, active = well fitted inhibition curve with a large enough effect; inconclusive = small, poorly fitted or top-dose-only effect; inactive = no such curve, though single readings can be large or run the other way. The sample as a whole holds a higher share of actives than the screen did.

assay: Primary qHTS assay for Inhibitors of ovarian cancer metastasis using an organotypic tumor microenvironment (TME) model.; note: nearly all actives have a fitted effect of over 65% in size;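 for Potency: count of GFP cancer cells still attached after washing and fixation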; conditions: SKOV3ip1-GFP adhesion/invasion on 3D omental model, fluorescence; series mostly up to 45.8 µM; activity change, negative = inhibition: at the top concentration
From the text: PI: Ernst Lengyel MD., Ph.D. Department of Obstetrics and Gynecology, Section of Gynecologic Oncology University of Chicago Medicine, Chicago, Illinois. The tumor microenvironment (TME) is a key determinant of metastatic efficiency. We performed a quantitative high-throughput screen (qHTS) of diverse medicinal chemistry tractable scaffolds (44,420 compounds) and pharmacologically active small molecules (386 compounds) using a layered organotypic, robust assay representing the ovarian cancer metastatic TME. This 3D model contains primary human mesothelial cells, fibroblasts, and extracellular matrix, to which fluorescently labeled ovarian cancer cells are added. Initially, 100 compounds inhibiting ovarian cancer adhesion/invasion to the 3D model in a dose-dependent manner were identified. Of those, eight compounds were confirmed active in five high-grade serous ovarian cancer cell lines and were further validated in secondary in vitro and in vivo biological assays. […] Specifically, NCGC00117362 and PP-121 inhibited ovarian cancer adhesion, invasion, and proliferation, whereas milciclib inhibited ovarian cancer invasion and proliferation. […] To evaluate the clinical potential of NCGC00117362, structure - activity relationship studies were performed. […] The three compounds identified have promise as therapeutics for prevention and treatment of ovarian cancer metastasis.
PROTOCOL TABLE (as described by Inglese J, Shamu CE and Guy RK. 2007) SEQUENCE No. (e.g., 1, 2, 3, etc.); […] (e.g., Cells, Incubation, Reagent, etc.); VALUE; DESCRIPTION. 1; Cells; 4 uL; primary human omental fibroblast, black, clear bottom, low base, 1536-well Aurora assay plate. 2; Incubation; 48 hr; 37C. 3; Cells; 3 uL; 1,200 SKOV3ip1-GFP cells. 4; Compounds; 23nL; acoustic dispenser. 5; Incubation; 2 hr; room temperature. 6; Incubation; 16 hr; 37C. 7; Wash; 5 uL; 1x PBS. 8; Fixing; 5 uL; 4% paraformaldehyde (PFA). 9; Incubation; 15 min; room temperature 10; Wash, 5 uL; 1x PBS. 11; Detection; Fluorescence, excitation filter 488 nm, emission filter 509 nm. NOTES (numbers refer to Sequence numbers above) 1. For the 1,536-well format, 40 primary human omental fibroblasts and 400 mesothelial cells were seeded with 0.02 µg fibronectin and 0.02 µg collagen type I in 4 µL of growth media (2.3 mm2; Supplementary Fig. S1A). 2. Assay plates were incubated for 48 hours at 37 C. 3. After incubation, 1,200 SKOV3ip1-GFP were seeded in 3 µL of serum-free media (growth media minus FBS) on top of primary human omental cells. 4. Compounds or controls were added to each well immediately after the addition of the cancer cells. Compounds were screened in four doses (0.36-46 µmol/L), and the plates contained the positive control (Tomatine) in eight doses (0.035-75 µmol/L) and DMSO (equal volume controls) 5 - 6. The plates were incubated at room temperature for 2 hours and then at 37 degrees C for 16 hours. 7 - 10. Following incubation, the media were aspirated and each well washed with PBS (5 µL) and then fixed with 4% paraformaldehyde (PFA; 5 µL). After 15 minutes, the PFA solution was aspirated, PBS (5 µL) was added. 11. The number of GFP-labeled cells analyzed using a fluorescent cytometer TTP LabTech Acumen eX3 using 488 nm excitation filter and 509 nm emission filter. Data was normalized to the DMSO treated for negative and Tomatine treated wells for positive control. REFERENCES: Inglese J, Shamu CE and Guy RK, Reporting data from high throughput screening of small molecule libraries, Nature Chemical Biology, 2007, 3(8): 438-441. doi.org/10.1038/nchembio0807-438. Yasgar A, Shinn P, Jadhav A, Auld DS, Michael S, Zheng W, Austin CP, Inglese J and Simeonov A, Compound Management for Quantitative High-Throughput Screening. J. Assoc. Lab. Auto., 2008, 13: 79-89. doi: 10.1016/j.jala.2007.12.004.
Potency is the fitted concentration of half-maximal effect.

Activity change, negative = inhibition, inactive:
COc1ccccc1CNC(=O)c1ccc(-n2c(C)cc3c2CCCC3)cc1 2.22%
Cc1cccc(NC(=O)C2CCN(S(=O)(=O)c3c(C)noc3/C=C/c3ccco3)CC2)c1 5.82%
CCc1nccn1S(=O)(=O)c1cc(Br)ccc1Br 9.09%
CC(=O)O[C@]1(C(C)=O)CC[C@@H]2[C@@H]3C[C@H](C)C4=CC(=O)CC[C@]4(C)[C@H]3CC[C@@]21C 20%
Cc1cc(O)c(C(c2ccccc2)N2CCN(c3ccccc3F)CC2)c(=O)n1Cc1ccco1 (stereo not given) -0.378%
CC1CCCCN1CC(=O)N1CCCc2c1c(=O)oc1ccc(OCc3ccccc3)cc21 (stereo not given) 1.88%
COc1ccc(NC(C)=O)cc1NC(=O)CN1CCN(c2ccc(F)cc2)CC1 3.17%
COc1ccc2c(C)c(CCC(=O)NCc3ccc(OC)c(OC)c3)c(=O)oc2c1 -0.405%
CCCS(=O)(=O)c1ncc(Cl)c(C(=O)Nc2scc(-c3ccccc3)c2C(=O)OCC)n1 3.76%
Cc1ccc(C)c(CNC(=O)c2cc3ccccn3n2)c1 -2.96%
COc1cc(OC)cc(C(=O)Nc2cc3nn(-c4ccccc4)nc3cc2Cl)c1 -12.1%
COc1cccc(C(=O)NC(=O)Nc2ccc(-c3cc(C(F)(F)F)nn3-c3ccccc3)cc2)c1 -6.28%
COc1cc(Cl)cn2c(-c3cccc(NC4CNC4)n3)cnc12 6.77%
CCOc1ccccc1NC(=O)Cn1c(=O)n(-c2cccc(C)c2)c(=O)c2c1c1cc(OC)ccc1n2C 6.79%
Cc1ccccc1-c1nc2cc(NC(=O)c3cccc(OCCC(C)C)c3)ccc2o1 1.04%
COc1ccc(C2(C#N)CCC(C(=O)O)CC2)cc1OC1CCCC1 (stereo not given) 9.33%
CC(C)c1ccc(Cn2c(COc3ccccc3)nc3ccccc32)cc1 -0.836%
CCOc1ccc(-c2nonc2NC(=O)c2oc3ccc(C)cc3c2C)cc1OCC -20.8%
CO[C@H]1O[C@@H]2O[C@@]3(C)CC[C@@H]4[C@@H](C)CC[C@@H]([C@H]1C)[C@@]24OO3 -30.6%
Cc1ccc(-c2nn3c(=O)cc(CN4CCN(C(=O)Nc5cccc(C(F)(F)F)c5)CC4)nc3s2)cc1 5.26%
CCc1ccc(C=C2SC(=S)NC2=O)cc1 -4.26%
CCc1ccc(NC(=O)CSc2nc3c([nH]c4ccccc43)c(=O)n2-c2cccc(OC)c2)cc1 -0.478%
Cn1c(SCC(=O)N2CCCc3ccccc32)ncc(C(=O)Nc2ccc(F)cc2)c1=O -22.2%
O=C(NCCc1ccccc1)c1ccc2c(c1)N(Cc1ccc(F)cc1)C(=O)c1ccccc1S2(=O)=O 6.62%
Cn1ccc2cc(S(=O)(=O)N3CCCC(C(=O)NCc4ccccc4F)C3)ccc21 (stereo not given) -6.3%
C[C@]12CCC3=C4CCC(=O)C=C4CC[C@@H]3[C@H]1CC[C@@]2(O)CC#N -2.71%
COc1cccc(Nc2nc3ccccc3c3nncn23)c1 -7.17%
COc1ccccc1-c1cc2nc(C)c(CCC(=O)NC3CCCCC3)c(C)n2n1 -9.62%
Cc1ccccc1CNC(=O)c1ccc(NC(=O)N2CCCCc3ccccc32)cc1 -3.35%
Cc1ccc(C)c(N2CCN(C(=O)CCc3c(C)nc4c(c3C)c(=O)n(C)c(=O)n4C)CC2)c1 -15.3%
CSc1ncc(Cl)c(C(=O)Nc2ccc(S(=O)(=O)N3CCCC(C)C3)cc2)n1 (stereo not given) 26.4%
Cc1ccc(C)c(Nc2nnc(-c3ccc(C)c(S(=O)(=O)N4CCCCC4)c3)c3ccccc23)c1 -1.28%

outcome, inactive:
CN(C(=O)CSc1nnc(NC(=O)Nc2ccccc2)s1)c1ccccc1
Cc1ccc(C(=O)Nc2ccccc2F)cc1S(=O)(=O)N1CCOCC1
CCSc1ncc(Cl)c(C(=O)Nc2cc(C)ccc2C)n1
Cc1cccc(NC(=O)c2nnn(CC(=O)Nc3ccc(C(C)C)cc3)c2N)c1C
CSc1ccc(NC(=O)Cn2nnnc2-c2ccccc2F)cc1
Cc1ccc2cccc(NC(=O)c3cccc4ccccc34)c2n1
Cc1cccc(N2CCN(S(=O)(=O)c3ccc4[nH]c5c(c4c3)CCCCC5)CC2)c1C
Cc1nn(-c2ccc(N3CCCCC3)nn2)c(C)c1CCC(=O)NCc1ccc(F)cc1
COc1ccccc1CNC(=O)CS(=O)(=O)c1cccc2nsnc12
Cc1ccc(-c2cc(N)n(Cc3cccc(Cl)c3)n2)cc1
O=C(CCSCc1cccc(F)c1)NCc1ccccc1

Potency, active:
Cc1ccc(NC(=O)c2nc(S(=O)(=O)Cc3cccc(C)c3)ncc2Cl)cc1 3.16 µM
CCN1CCN(c2cc(C)c3cc(NC(=O)c4cc(Cl)ccc4OC)ccc3n2)CC1 3.55 µM
